Compound activity deposited in PubChem by National Center for Advancing Translational Sciences (NCATS).
In the library only some 1.2% were active in any assay of this set; here they are far more common.
RGS12 GoLoco inh – inhibitors of human Gai1-RGS12 GoLoco interaction (red fluorophore); P63096; Gai1:RGS12 GoLoco peptide FP, rhodamine, 10 min; Potency, µM (titrated, usually from 61.6 µM), usual class: inhibitors; 0.44% of 230,000 active; active = well fitted inhibition curve with a large enough effect, not every such curve was filed as active; inactive = no such curve, though single readings can be large or run the other way; note: nearly all actives have a fitted effect of over 30% in size
Target sequence (P63096 whole entry, looked up): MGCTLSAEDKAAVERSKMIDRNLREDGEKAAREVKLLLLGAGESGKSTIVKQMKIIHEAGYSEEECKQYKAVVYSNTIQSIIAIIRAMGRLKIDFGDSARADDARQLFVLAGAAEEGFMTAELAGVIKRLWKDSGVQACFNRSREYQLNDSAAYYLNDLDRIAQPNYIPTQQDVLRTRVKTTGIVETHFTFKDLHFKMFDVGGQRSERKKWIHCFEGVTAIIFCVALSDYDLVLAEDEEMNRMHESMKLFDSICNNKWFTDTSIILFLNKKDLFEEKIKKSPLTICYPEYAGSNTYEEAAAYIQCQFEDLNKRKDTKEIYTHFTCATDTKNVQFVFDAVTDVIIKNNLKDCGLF
BRCA1 expr up – increases BRCA1 expression. MCF7-BRCA1-FFLuc reporter, luminescence, 48 h; response scale: scaled: vehicle 0%, 10 µM genistein 100%. Potency, µM (titrated, usually from 46.1 µM), actives largely listed as activators. 1.1% of 380,000 active; note: nearly all actives have a fitted effect of over 80% in size
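Cells: MCF7-BRCA1-FFLuc, 2000/well. Exposure: 48 h, 37 °C, 5% CO2. Read: luminescence, 15 min post-substrate. Controls: genistein 10 microM (maximal activation), DMSO (neutral).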
Apoferritin bind – candidate novel general anesthetic via apoferritin binding. P02791. apoferritin/1-aminoanthracene competitive binding, fluorescence. Potency, µM (titrated, usually from 77.5 µM), most hits filed as inhibitors. 0.074% of 350,000 active. AID 485281; note: nearly all actives have a fitted effect of over 20% in size
Target sequence (P02791 2-175 limits assumed): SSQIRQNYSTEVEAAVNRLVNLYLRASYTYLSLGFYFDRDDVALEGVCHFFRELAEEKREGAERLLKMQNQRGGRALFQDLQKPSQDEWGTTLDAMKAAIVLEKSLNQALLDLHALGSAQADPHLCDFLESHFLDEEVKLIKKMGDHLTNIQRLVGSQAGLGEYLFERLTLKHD
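Apoferritin-based anesthetic binding model; compound displacement of fluorescent 1-AMA measured as endpoint fluorescence after 10 minutes at room temperature, scaled to free-ligand and complex controls.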
ERG Ets-DNA blk – ERG Ets/DNA interaction inhibition. AID 624246. 0.028% of 370,000 active. Potency, µM (top dose mostly 76.9 µM), usual class: inhibitors. fluorescence polarization, His-ERG Ets domain / labelled DNA. P11308; active = well fitted inhibition curve with a large enough effect in the polarisation, with a control signal flat; inconclusive = small, poorly fitted or top-dose-only effect, or effect the other way, or a change in a side signal; inactive = no such curve, though single readings can be large or run the other way; the % refers to the polarisation;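 note: polarization taken with two DNA probes labelled with fluorescein and Texas red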
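His-tagged ERG Ets domain (1 uM in the protein solution; 300mM KCl, 50mM Tris-HCl, 1mM EDTA, 1mM DTT, pH 7.5) received compound, then a probe mix of 5 nM fluorescein-DNA and 100nM Texas-615-DNA. Fluorescence polarization was read for both dyes.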
Of the large screens only hits and unclear results are named; the others gave an inactive call. Unless noted, calls come from the whole dose curve; as a rule, active = well fitted curve in the direction sought with a large enough effect; inconclusive = small, poorly fitted or top-dose-only effect, or another doubt; inactive = no such curve, though single readings can be large; an effect the other way counts as inactive or inconclusive.

COc1ccc(C(=O)Nn2cnc3ccccc3c2=O)c(OC)c1	BRCA1 expr up 8.9µM
CCOC(=O)C1=C(C)NC(=S)NC1c1cc(C)sc1C (stereo not given)	none
COc1ccc(/C=C\C(=O)Nc2ccccc2C(=O)O)cc1OC	none (no result: BRCA1 expr up, Apoferritin bind, ERG Ets-DNA blk)
CN(C)c1cc(F)c(C=O)cc1F	none (no result: RGS12 GoLoco inh, Apoferritin bind, ERG Ets-DNA blk)
CCN(CC)c1ccc2cc(C=O)c(=O)oc2c1	none
Cc1ccc(CSc2nnc(-c3cccnc3)o2)cc1	Apoferritin bind inconclusive
COc1ccc(OCc2nc(N)nc(Nc3ccc(C)cc3)n2)cc1	BRCA1 expr up 16µM, Apoferritin bind inconclusive
O=C(Nc1ccc2c(c1)OCO2)Nc1ccc(Br)cn1	BRCA1 expr up 2.8µM
O=[N+]([O-])c1ccc(C2CN=C(Nc3ccccc3)S2)cc1 (stereo not given)	Apoferritin bind inconclusive
C=CCn1c(SC(C)C#N)nc2ccccc2c1=O (stereo not given)	none (no result: RGS12 GoLoco inh, Apoferritin bind, ERG Ets-DNA blk)
C/C(=C\C(=O)Nc1nccs1)c1ccccc1	BRCA1 expr up 8.91µM
O=C(c1ccc(-c2ccccc2Cl)o1)N1CCCC(C(F)(F)F)C1 (stereo not given)	BRCA1 expr up 12.6µM (no result: RGS12 GoLoco inh, Apoferritin bind)
O=[N+]([O-])c1ccc(-c2cn3c(n2)SCC3)cc1	BRCA1 expr up 8.91µM (no result: RGS12 GoLoco inh, Apoferritin bind)
Cc1cc(/C=C2\SC(=S)NC2=O)c(C)n1-c1ccc(O)cc1	BRCA1 expr up 2.24µM
CCn1c(CCCCc2n[nH]c(=S)n2CC)n[nH]c1=S	none
C/C(=C\C(=O)O)C(=O)Nc1nccs1	none
CN(C)c1ccc(/C=C/c2ccnc3ccc(O)cc23)cc1	none (no result: RGS12 GoLoco inh, Apoferritin bind, ERG Ets-DNA blk)
Clc1ccccc1OCc1nc(-c2ccncc2)no1	BRCA1 expr up 5µM
COc1ccc(-c2noc(CSc3nnc(CCc4ccccc4)n3-c3ccccc3)n2)cc1OC	none (no result: ERG Ets-DNA blk)
SCc1nc2ccccc2[nH]1	none (no result: RGS12 GoLoco inh, Apoferritin bind, ERG Ets-DNA blk)
FC(F)(F)c1ccccc1N/N=C/c1cccnc1	none (no result: RGS12 GoLoco inh)
C=CCN1CCN(C(=O)CSc2ccccc2)CC1	BRCA1 expr up 11.2µM (no result: RGS12 GoLoco inh)
CN1CCSc2ccc(C(=O)Nc3cc(F)ccc3F)cc21	BRCA1 expr up 13µM
CCOc1ccc(NC(=O)Cn2c(=O)n(-c3ccc(C)cc3)c(=O)c3cc(OC)c(OC)cc32)cc1	none (no result: RGS12 GoLoco inh)
CC(=O)Nc1ccc(C(=O)OCCCOC(=O)c2ccc(NC(C)=O)cc2)cc1	none (no result: RGS12 GoLoco inh)
O=C(Nc1ccc2c(c1)CCC2)c1ccccc1Br	BRCA1 expr up inconclusive
CC(=O)c1sc(N/N=C\c2cccc(Br)c2)nc1C	none
CN(C)Cc1cc(O)c(CN(C)C)cc1O	RGS12 GoLoco inh 3.98µM
C=CCNC(=O)N1CCc2nc(CCCC)c3c(c2C1)CO[C@@H](C)C3	none (no result: BRCA1 expr up, Apoferritin bind, ERG Ets-DNA blk)
c1ccc(-c2nc(-c3cnc4ccccc4n3)cs2)cc1	none (no result: RGS12 GoLoco inh, Apoferritin bind, ERG Ets-DNA blk)
OC(c1ccccc1)c1ncc(-c2ccccc2Cl)[nH]1 (stereo not given)	BRCA1 expr up 10µM (no result: RGS12 GoLoco inh, Apoferritin bind, ERG Ets-DNA blk)
CCOc1ccc(C(=O)Nc2cc(NC(=O)c3ccc(OCC)c(Cl)c3)cc(C(=O)O)c2)cc1Cl	none
CCC(C)(C)C(=O)Nc1nnc(CCc2ccccc2)s1	BRCA1 expr up 8.9µM, Apoferritin bind inconclusive (no result: RGS12 GoLoco inh)
N/C(=N\OC(=O)COc1ccc(Cl)cc1Cl)c1ccncc1	BRCA1 expr up 1.1µM, Apoferritin bind inconclusive
CC1OC2(C)OC(=N)C1(C#N)C(C#N)(C#N)C2c1ccccc1 (stereo not given)	none
COc1cccc(-c2cnc(C(O)c3ccccc3)[nH]2)c1 (stereo not given)	BRCA1 expr up 11.2µM (no result: RGS12 GoLoco inh, Apoferritin bind, ERG Ets-DNA blk)
CCn1c(C)nc2cc(C(=O)NNC(=S)Nc3ccc(Cl)cc3Cl)ccc21	none
Nc1nc(Nc2ccccc2)nc2c1ncn2[C@@H]1O[C@H](CO)[C@H](O)[C@H]1O	none (no result: BRCA1 expr up, Apoferritin bind, ERG Ets-DNA blk)
Cc1csc(NC(=O)CSc2nnc(-c3ccoc3C)o2)n1	BRCA1 expr up 10µM
COc1ccc(-c2cc3ccc(OCC(C)=O)cc3oc2=O)cc1OC	BRCA1 expr up 10µM (no result: RGS12 GoLoco inh)
O=[N+]([O-])c1nn(-c2ccc3c(c2)OCCO3)n(O)c1=NCCC1=CCCCC1	BRCA1 expr up 4.5µM, Apoferritin bind inconclusive
c1ccn2cc(CSC3=NCCS3)nc2c1	BRCA1 expr up 6.31µM
O=S(=O)(c1ccc(Cl)cc1)N1CCN(c2nc(-c3ccccc3)nc3ccccc23)CC1	none (no result: RGS12 GoLoco inh, Apoferritin bind, ERG Ets-DNA blk)
CNc1cccc(-c2cccc(O)c2)n1	BRCA1 expr up 10µM (no result: RGS12 GoLoco inh, Apoferritin bind, ERG Ets-DNA blk)
C[N+]1(CC(=O)OCCCc2ccccc2)CCOCC1	RGS12 GoLoco inh 12.6µM
CC(=O)Nc1ccc(C(=O)OCCc2ccccc2)cc1	BRCA1 expr up 5µM (no result: RGS12 GoLoco inh)
